Screen size: about 52,000 compounds; about 4,300 (8.3%) were called active. No stated cut-off is given here; in the data, active means survival mostly below about 52% (no sharp cut-off); inactive means mostly above about 56%. The full list was thinned out, with actives kept by preference.

Our source for the survival values is PubChem BioAssay AID463173 (ICCB-Longwood Screening Facility, Harvard Medical School, 2010).

The subject of this assay is DeltatarO mutant. As to the kind of experiment: S. aureus survival, RN4220 and DeltatarO strains – OD600, teichoic acid synthesis inhibitors, primary screen (AID 463173). As to conditions: S. aureus RN4220 wild type/DeltatarO growth, OD600, 18 h, active compounds read low, screened at 18.75 µg/mL (by protocol).
In the case of `COc1ccc2c(C)c(CCC(=O)NCCc3ccc(OC)c(OC)c3)c(=O)oc2c1`, the survival is 88% (inactive).
Under `Cc1cccc(N2CCN(CCCNC(=O)c3sc4ncccc4c3-n3cccc3)CC2C)c1` (stereo unspecified) stands 105% (inactive); under `NC(=O)CN1CCN(Cc2ccc3c(c2)OCO3)CC1`, 76% (inactive).
Under `Cc1ccc(NC(=O)Cn2nnc(C(=O)NCCc3ccccc3)c2N)cc1C` stands 46% (active).
In the case of `O=S(=O)(c1cccc(Cl)c1)c1nnn2c1nc(NC1CCCCCC1)c1sccc12`, the survival was 106% (inactive).
Under `CCCN1C(=O)c2[nH]nc(-c3ccccc3O)c2C1c1ccc(OCc2ccccc2)c(OCC)c1` (stereo unspecified) stands 40% (active); under `Oc1ccccc1-c1nc(/C=C/c2ccccc2)nn1-c1ccccc1`, 7% (active).
As for `CCOC(=O)c1c(S(=O)(=O)NCC(=O)N2CCN(c3ccccc3OC)CC2)c(C)n(C)c1C`, the figure is 77% (inactive).
Under `COc1cccc(C(=O)N2c3cc(C)ccc3C(C)(c3ccccc3)CC2(C)C)c1` (stereo unspecified) stands 1% (active); under `COc1ccc(CCN(Cc2cc3cc(C)ccc3n3nnnc23)C(=O)N(C)C)cc1OC`, 86% (inactive).
As for `CCOc1ccc(NCc2cccn2-c2nnc(N3CCC(C(=O)NC(C)c4ccccc4)CC3)s2)cc1` (stereo unspecified), the survival is 74% (inactive).
Under `Oc1cccc(C(Nc2ccccn2)c2ccc3cccnc3c2O)c1Cl` (stereo unspecified) stands 26% (active); under `Cc1ccc(NC(=O)Cn2nc(-c3ccncc3)ccc2=O)cc1Cl`, 120% (inactive).
As for `OCCN(CCO)c1ncnc2c1cnn2-c1ccc(F)cc1`, the figure is 6% (active); as for `CCCCNC(=O)c1cc2c(=O)n3cccc(C)c3nc2s1`, 150% (inactive); as for `C=C(C)CSc1nc2sc3c(c2c(=O)n1Cc1ccccc1)CC(C)(CC)OC3` (stereo unspecified), 42% (active).
In the case of `CC(=O)c1ccc(Nc2cc(C)nc3nc(Cc4ccccc4)nn23)cc1`, the survival is 64% (inactive).
As for `Cc1ccc2c(=O)c(C(=O)c3ccc(F)cc3)cn(CC(=O)Nc3ccc4c(c3)OCCO4)c2n1`, the figure is 77% (inactive); as for `O=C(Nc1sc2c(c1C(=O)Nc1cccc(Cl)c1)CCCC2)c1cccs1`, 159% (inactive).
Regarding `Fc1ccc(Nc2c(-c3ccccn3)nc3ccc(Cl)cn23)cc1`, the survival was 65% (inactive).
Under `O=C(NCCc1ccc(Cl)cc1)C1COc2ccccc2C1` (stereo unspecified) stands 69% (inactive); under `CCOC(=O)c1ccc(NC(=O)NCCOCCn2c(=O)oc3ccccc32)cc1`, 77% (inactive); under `CCOc1ccccc1Nc1cc(-c2ccccc2)nc(C)n1`, 60% (inactive).
As for `O=C(Cn1c(=O)oc2cc(S(=O)(=O)NCc3ccccc3)ccc21)Nc1cccc(F)c1`, the figure is 78% (inactive); as for `Cc1ccc(NC(=O)c2ccc(CNS(=O)(=O)c3ccc4c(c3)C(C)(C)C(=O)N4C)cc2)cc1C`, 62% (inactive); as for `C=Cc1ccc(Cn2c(=O)cc(C)c3c(C)nn(C)c32)cc1`, 8% (active).
Under `Cc1ccc(NC(=O)[C@H](Cc2ccccc2)N2Cc3ccccc3C2=O)cc1` stands 81% (inactive); under `Cc1ccccc1CNC(=O)C(=O)NCC(c1ccco1)S(=O)(=O)c1ccccc1` (stereo unspecified), 92% (inactive); under `CCc1ccccc1NC(=O)Cn1nnc(C(=O)NCc2ccccc2Cl)c1N`, 20% (active).
As to `Clc1ccccc1Nc1ncnc2c1nc1n2CCCCC1`, the survival is 8% (active).
As for `Cc1ccc(-n2ncc3c(N(C)C)ncnc32)cc1Cl`, the figure is 94% (inactive).
Regarding `COCCn1ccc2c(OCC(=O)NCc3ccc(F)cc3)cccc2c1=O`, the survival was 92% (inactive).
As for `COc1cc(OC)cc(C(=O)N2CCN(C(=O)COc3ccc(C)cc3)CC2)c1`, the figure is 57% (inactive).
As for `Cc1ccc(NC(=O)C2CCCN(S(=O)(=O)c3cccc4nsnc34)C2)c(C)c1` (stereo unspecified), the figure is 83% (inactive).
As for `COc1cccc2cc(-c3nc4ccc(C)cc4[nH]3)c(=O)oc12`, the figure is 98% (inactive).
For `O=C(CSc1n[nH]c(-c2ccc(F)cc2)n1)N1CCN(c2ccc(F)cc2)CC1`, the survival was -5% (active).
Under `Cc1ccc(-n2ncc(C(=O)NCCN3CCC(Cc4ccccc4)CC3)c2C2CCN(C(=O)OC(C)(C)C)CC2)cc1` stands 98% (inactive); under `CC(C)Oc1ccc(CNC(=O)CCn2c(=O)c3cccn3c3ccc(F)cc32)cc1`, 48% (inactive); under `COc1ccccc1NC(=O)CSc1oc(-c2ccccc2)nc1S(=O)(=O)c1ccc(C)cc1`, 158% (inactive).
As for `COc1cccc(-c2noc(-c3cc(C(C)C)[nH]n3)n2)c1OC`, the figure is 73% (inactive).
As for `CCc1nn(CC(=O)NCc2ccco2)c(=O)c2cc3cc(F)ccc3n12`, the figure is 104% (inactive); as for `COc1ccc(NC(=O)c2sc3nc(-c4ccc(OC)cc4)cc(C(F)(F)F)c3c2N)cc1`, 56% (inactive); as for `CCOC(=O)C1CCC(CN(Cc2ccc(OC)cc2)S(=O)(=O)c2ccc(F)c(C(=O)Nc3cc(Cl)ccc3OC)c2)CC1` (stereo unspecified), 83% (inactive).
Take `COc1ccc(-c2nc3ccccc3o2)cc1NC(=O)Cc1ccc(Cl)cc1`: the survival is 54% (inactive).
As for `CN(C)C(=O)c1ccc(S(=O)(=O)NCc2ccc(Cl)cc2)s1`, the figure is 119% (inactive); as for `CC1CCCN(S(=O)(=O)c2ccc3c(c2)CCN3C(=O)CCC(=O)O)C1` (stereo unspecified), 96% (inactive).
Consider `Cc1ccn2c(Nc3ccccc3C)c(-c3ccc(N4CCOCC4)cc3)nc2c1`, for which the survival was 89% (inactive).
As for `Cc1ccc(Cn2c(SCc3ccc(C(=O)N4CCCCCC4)cc3)nc3ccncc32)cc1`, the figure is 71% (inactive); as for `CC1=C(C(=O)Nc2ccc(F)cc2)C(c2ccc(N(C)C)cc2)NC(=O)N1` (stereo unspecified), 140% (inactive).
As for `CCOC(=O)C1CCCN(S(=O)(=O)c2cc3c4c(c2)CC(=O)N4CCC3)C1` (stereo unspecified), the figure is 93% (inactive).
As for `CCC(=O)N1CCc2cc(S(=O)(=O)NC(CC(C)C)C(=O)NCc3cccc(OC)c3)ccc21` (stereo unspecified), the figure is 73% (inactive); as for `Cn1c(SCc2ccccc2F)nc2c([nH]c3ccccc32)c1=O`, 97% (inactive).
Regarding `Cc1ccc2cccc(NC(=O)c3cccc4c(Cl)cccc34)c2n1`, the survival was 63% (inactive).
Under `CCc1ccc(NC(=O)C(CC)n2c(=O)c(-c3ccccc3NC(C)=O)nc3ccccc32)cc1` (stereo unspecified) stands 65% (inactive); under `COc1ccc(-c2cc(C(=O)NCCc3ccc(Cl)cc3)[nH]n2)cc1`, 72% (inactive).
As for `CCCOC(=O)c1c(NC(=O)c2cc3ccccc3c(=O)o2)sc2c1CCC(C)C2` (stereo unspecified), the figure is 112% (inactive).
